Test results taken from PubChem BioAssay (NCI).
This is part of a sample that, as a whole, favours compounds with a hit. Of some 83,000 tested, about 20% had one in any assay.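 Cells were grown in 96-well plates and exposed to the test compound at a single concentration for 48 hours; results are reported as percent growth, with values below 10 considered active.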 Active and inactive are the calls of the source.

Assays:
Assay in all cases: NCI-60 one-dose screen, 48 h (100 = growth as untreated, 0 = no growth, -100 = all killed)
Settings in all cases: 10 µM
DU-145 prostate = tested on: DU-145 prostate
K-562 leukemia = tested on: K-562 leukemia
MALME-3M melanoma = tested on: MALME-3M melanoma
MDA-MB-231 breast = tested on: MDA-MB-231 breast
SF-268 CNS = tested on: SF-268 CNS
SF-295 CNS = tested on: SF-295 CNS
SF-539 CNS = tested on: SF-539 CNS
UACC-257 melanoma = tested on: UACC-257 melanoma
RXF 393 renal = tested on: RXF 393 renal
M14 melanoma = tested on: M14 melanoma

Measured: growth

O=C(CSc1nnc(-c2c[nH]c3ccccc23)n1-c1ccccc1)c1ccc(Br)cc1
inactive: DU-145 prostate 58.5% | K-562 leukemia 82% | MALME-3M melanoma 71% | MDA-MB-231 breast 66% | SF-268 CNS 49.1% | SF-295 CNS 33.7% | SF-539 CNS 62% | UACC-257 melanoma 52.6%

COc1cc(-c2nc3cc(Cl)c(Cl)cc3[nH]2)ccc1OCc1nnc(-c2ccc(Br)cc2)o1
active: K-562 leukemia 6.47% | MALME-3M melanoma -78.2% | MDA-MB-231 breast -38.9% | RXF 393 renal -77.7% | SF-295 CNS -46.1% | SF-539 CNS -92.4% | UACC-257 melanoma 4.56% | M14 melanoma -9.79%
inactive: DU-145 prostate 47.2% | SF-268 CNS 38.6%

Cn1cc(/C=N/Nc2cccc(Cl)n2)c2ccccc21
inactive: DU-145 prostate 72.5% | K-562 leukemia 20.2% | MALME-3M melanoma 70.7% | MDA-MB-231 breast 51.6% | SF-268 CNS 56% | SF-295 CNS 73.5% | SF-539 CNS 64.6% | UACC-257 melanoma 88.8%

O=C(CSc1nnc(-c2c[nH]c3ccccc23)n1-c1ccccc1)Nc1ccc(C(=O)/C=C/c2ccc(Cl)cc2)cc1
inactive: DU-145 prostate 79.7% | K-562 leukemia 59.4% | MALME-3M melanoma 61.6% | MDA-MB-231 breast 79.3% | SF-268 CNS 56.9% | SF-295 CNS 65.3% | SF-539 CNS 63.9% | UACC-257 melanoma 104% | M14 melanoma 81.8%

CCCn1c(=O)c2[nH]c(-c3ccc(OCc4nc5ccc(C#N)cc5[nH]4)cc3)nc2n(CCC)c1=O
inactive: DU-145 prostate 79% | K-562 leukemia 41.6% | MALME-3M melanoma 73.2% | MDA-MB-231 breast 30.8% | SF-268 CNS 80.4% | SF-295 CNS 76.7% | SF-539 CNS 64.9% | UACC-257 melanoma 99.5% | M14 melanoma 99.6%

COc1cc(C2CC(c3ccccc3)=Nc3c(N)nc(N)nc3N2)ccc1Oc1nc(Nc2ccc(F)cc2)nc(N(C)C)n1 (configuration not stated)
inactive: DU-145 prostate 48% | K-562 leukemia 17.9% | MALME-3M melanoma 32.4% | MDA-MB-231 breast 31% | SF-268 CNS 55% | SF-295 CNS 45.9% | SF-539 CNS 63% | UACC-257 melanoma 45.4%

O=c1[nH]c2ccccc2cc1CSc1ccc(Nc2nccc(-c3ccc(Cl)cc3)n2)cc1
active: DU-145 prostate -52% | MALME-3M melanoma -54.3% | MDA-MB-231 breast -56.1% | SF-268 CNS 2.16% | SF-295 CNS -90.8% | SF-539 CNS -89%
inactive: K-562 leukemia 36.2% | UACC-257 melanoma 54.1% | M14 melanoma 30.8%

COc1ccc(-c2cc(C(=O)N=Nc3c(O)[nH]c4ccccc34)c3ccccc3n2)cc1
active: DU-145 prostate -92.8% | MALME-3M melanoma -54.6% | MDA-MB-231 breast -58.8% | SF-268 CNS -0.0948% | SF-295 CNS 4.82% | SF-539 CNS -76%
inactive: K-562 leukemia 25.7% | UACC-257 melanoma 47.8% | M14 melanoma 11.1%

COc1ccc(-c2cc(C(=O)N=Nc3c(O)[nH]c4ccc(Br)cc34)c3ccccc3n2)cc1
inactive: DU-145 prostate 19.9% | K-562 leukemia 10.2% | MALME-3M melanoma 45.9% | SF-268 CNS 64.4% | SF-295 CNS 35.3% | SF-539 CNS 31.7% | UACC-257 melanoma 102%
active: MDA-MB-231 breast -68.2%

COc1ccc2[nH]cc(/C=N/Nc3cccc(Cl)n3)c2c1
inactive: DU-145 prostate 64.4% | K-562 leukemia 19.9% | MALME-3M melanoma 76.3% | SF-268 CNS 32.8% | SF-295 CNS 47.2% | SF-539 CNS 26.8% | UACC-257 melanoma 84.3%
active: MDA-MB-231 breast 3.25%

CCOC(=O)c1c(CSc2ccccc2)n(C)c2cc(CN(C)C)c(O)c(CN(C)C)c12
active: MALME-3M melanoma -15.3%
inactive: DU-145 prostate 60.8% | K-562 leukemia 19.7% | MDA-MB-231 breast 16% | SF-268 CNS 71.3% | SF-295 CNS 46.9% | SF-539 CNS 50.5% | UACC-257 melanoma 54.3% | M14 melanoma 47.6%

COc1ccc2ncc(C#Cc3cncc(C(=O)Nc4ccc(CN5CCN(C)CC5)c(C(F)(F)F)c4)c3)n2n1
active: DU-145 prostate -100% | K-562 leukemia -9.3% | MALME-3M melanoma -93.6% | MDA-MB-231 breast -95.8% | SF-268 CNS -64.5% | SF-295 CNS -97.5% | SF-539 CNS -100% | UACC-257 melanoma -62.2% | M14 melanoma -80.2%

CCOP(=O)(OCC)O[C@H]1CC[C@]2(C)[C@H]3CC[C@@H]4[C@@H]([C@](C)(O)CCC=C(C)C)CC[C@@]4(C)[C@]3(C)CC[C@H]2C1(C)C
inactive: DU-145 prostate 41.4% | K-562 leukemia 13% | MALME-3M melanoma 40.3% | MDA-MB-231 breast 13.9% | SF-268 CNS 45.9% | SF-295 CNS 32.1% | SF-539 CNS 42.7% | M14 melanoma 29%
active: UACC-257 melanoma 9.27%

COc1ccc(-c2cc(-c3cc(C(=O)c4ccc(Br)cc4)n4ccc(C)cc34)nc(N)c2C#N)cc1
active: SF-539 CNS 5.3%
inactive: DU-145 prostate 75.9% | K-562 leukemia 92.6% | MALME-3M melanoma 74.4% | MDA-MB-231 breast 59.7% | SF-268 CNS 93.9% | SF-295 CNS 89.1% | UACC-257 melanoma 88% | M14 melanoma 64.6%

C/C(=N\N=C\c1ccc(Cl)c([N+](=O)[O-])c1)c1ccc2c(c1)Nc1ccccc1S2
active: MALME-3M melanoma -3.5%
inactive: DU-145 prostate 28.1% | K-562 leukemia 38.6% | MDA-MB-231 breast 32.4% | SF-268 CNS 47.3% | SF-295 CNS 42.7% | SF-539 CNS 12.8% | UACC-257 melanoma 51.2% | M14 melanoma 62.6%

C/C(=N\N=C\c1ccc(N(C)C)cc1)c1ccc2c(c1)Nc1ccccc1S2
inactive: DU-145 prostate 62% | K-562 leukemia 28.2% | MALME-3M melanoma 49.9% | MDA-MB-231 breast 52% | SF-268 CNS 62.8% | SF-295 CNS 24.6% | SF-539 CNS 52.8% | UACC-257 melanoma 64.9% | M14 melanoma 67.7%

Cc1ccc(-c2nc(Nc3ccc(S(N)(=O)=O)cc3)c3ccccc3n2)cc1
active: K-562 leukemia 6.36%
inactive: DU-145 prostate 56.6% | MALME-3M melanoma 98.8% | MDA-MB-231 breast 22.6% | SF-268 CNS 52.1% | SF-295 CNS 24.2% | SF-539 CNS 37% | UACC-257 melanoma 93.9% | M14 melanoma 22.9%

COc1ccc(-c2c(N)c(=O)n(C)c3ccccc23)cc1
inactive: DU-145 prostate 83.2% | K-562 leukemia 46.8% | MALME-3M melanoma 70.6% | MDA-MB-231 breast 49.5% | SF-268 CNS 66% | SF-295 CNS 75.2% | SF-539 CNS 80.6% | UACC-257 melanoma 92.9% | M14 melanoma 70.6%

COc1ccc(/C=C/C(=O)c2ccc(S(=O)(=O)NCCNc3nc(Nc4ccc(F)cc4)nc(N(C)C)n3)cc2)cc1
active: M14 melanoma 7.31%
inactive: DU-145 prostate 28.7% | K-562 leukemia 27.3% | MALME-3M melanoma 49.3% | MDA-MB-231 breast 29% | SF-268 CNS 25.8% | SF-295 CNS 23.3% | SF-539 CNS 41.7% | UACC-257 melanoma 47.9%

CCOC(=O)CNC(=O)CN(Cc1ccccc1)C(=O)[C@@]1(C)CCC[C@]2(C)[C@H]3CC4C(C(C)C)=C[C@]3(CC[C@H]21)[C@@H]1C(=O)CCC(=O)[C@H]41
inactive: DU-145 prostate 92.6% | K-562 leukemia 25.3% | MALME-3M melanoma 83% | MDA-MB-231 breast 64.8% | SF-268 CNS 64.7% | SF-295 CNS 54.4% | SF-539 CNS 77.2% | UACC-257 melanoma 70.2% | M14 melanoma 72.2%

Nc1nc(Nc2ccc(Cl)cc2)nn1Cc1cccc(Br)c1
inactive: DU-145 prostate 53.3% | K-562 leukemia 20.5% | MALME-3M melanoma 50.6% | MDA-MB-231 breast 42.6% | SF-268 CNS 40.7% | SF-295 CNS 44.7% | SF-539 CNS 37.8% | UACC-257 melanoma 58.2% | M14 melanoma 35.8%

O=C(Nc1nc2ccccc2s1)c1ccc(Br)cc1
inactive: DU-145 prostate 97.2% | K-562 leukemia 64.1% | MALME-3M melanoma 85.2% | MDA-MB-231 breast 93.4% | SF-268 CNS 112% | SF-295 CNS 67.3% | SF-539 CNS 92.8% | UACC-257 melanoma 85% | M14 melanoma 96%

CCOc1ccc(/C=N/NC(=O)Cn2nc(Cc3ccc([N+](=O)[O-])cc3)c3onc(C)c3c2=O)cc1
inactive: K-562 leukemia 62.5% | UACC-257 melanoma 70.3% | M14 melanoma 50.9%
active: DU-145 prostate -15.2% | MALME-3M melanoma -2.13% | MDA-MB-231 breast -19.9% | SF-268 CNS -8.68% | SF-295 CNS 1.32% | SF-539 CNS -64.5%

CCOC(=O)c1sc(N/N=C(\C)c2ccc3c(c2)Nc2ccccc2S3)nc1C
active: K-562 leukemia 1.72% | SF-295 CNS -14.9%
inactive: DU-145 prostate 44.9% | MALME-3M melanoma 31.9% | MDA-MB-231 breast 18.5% | SF-268 CNS 56.9% | SF-539 CNS 33.8% | UACC-257 melanoma 35.8% | M14 melanoma 19.4%

CC1=C(c2cc(-c3ccc(Cl)cc3)c(C#N)c(N)n2)C(c2ccccc2)NC(=S)N1 (configuration not stated)
inactive: DU-145 prostate 51.3% | K-562 leukemia 36.9% | MDA-MB-231 breast 51.9% | SF-268 CNS 51% | SF-295 CNS 78.1% | SF-539 CNS 39.9% | UACC-257 melanoma 77.7% | M14 melanoma 49.8%
active: MALME-3M melanoma 4.96%

O=c1[nH]c2ccccc2cc1CSc1ccc(Nc2nccc(-c3ccc4c(c3)OCO4)n2)cc1
inactive: DU-145 prostate 77.5% | K-562 leukemia 87.6% | MALME-3M melanoma 55.2% | MDA-MB-231 breast 78.6% | SF-268 CNS 71.6% | SF-295 CNS 101% | UACC-257 melanoma 105% | M14 melanoma 82.4%
active: SF-539 CNS 9.95%

Cc1ccc(-c2nc(Nc3ccc(C)c(S(N)(=O)=O)c3)c3ccccc3n2)cc1
active: K-562 leukemia 5.02% | SF-539 CNS -31.3%
inactive: DU-145 prostate 35% | MALME-3M melanoma 92.4% | MDA-MB-231 breast 96.5% | SF-268 CNS 96.1% | SF-295 CNS 85.2% | UACC-257 melanoma 104% | M14 melanoma 63.2%

O=C(CSc1nnc(-c2c[nH]c3ccccc23)n1-c1ccccc1)Nc1ccc(C(=O)/C=C/c2ccc(Br)cc2)cc1
inactive: DU-145 prostate 96.4% | K-562 leukemia 69.1% | MALME-3M melanoma 98.5% | MDA-MB-231 breast 87.8% | SF-268 CNS 67% | SF-295 CNS 74.8% | SF-539 CNS 80.5% | UACC-257 melanoma 109% | M14 melanoma 102%

Cc1ccc2nc(-c3ccc(-c4nnc(SCC(=O)Nc5ccc(Br)cc5)o4)cc3)[nH]c2c1
inactive: DU-145 prostate 82.9% | MALME-3M melanoma 87.1% | MDA-MB-231 breast 77.9% | SF-268 CNS 80.6% | SF-295 CNS 63.8% | SF-539 CNS 68.3% | UACC-257 melanoma 96.5% | M14 melanoma 66.6%
active: K-562 leukemia 7.89%
